Source: article PMC7862700, “An all-to-all approach to the identification of sequence-specific readers for epigenetic DNA modifications on cytosine”

Assays:
Test in all cases: DAPPL (digital affinity profiling via proximity ligation, sequencing); 10 mM Tris-HCl pH 7.5, 50 mM NaCl, 1 mM DTT, 4% glycerol, room temperature, 30 min; GST-TFs on glutathione beads, 16-mer random dsDNA library, 0.1% formaldehyde crosslink after washing; high values mean tight binding
FLI1 = biological target: T1, FLI1 (Homo sapiens, UniProt Q01543 1-452); conditions: protein: recombinant; tags: N-terminal GST; dsDNA, one strand shown
T1 sequence: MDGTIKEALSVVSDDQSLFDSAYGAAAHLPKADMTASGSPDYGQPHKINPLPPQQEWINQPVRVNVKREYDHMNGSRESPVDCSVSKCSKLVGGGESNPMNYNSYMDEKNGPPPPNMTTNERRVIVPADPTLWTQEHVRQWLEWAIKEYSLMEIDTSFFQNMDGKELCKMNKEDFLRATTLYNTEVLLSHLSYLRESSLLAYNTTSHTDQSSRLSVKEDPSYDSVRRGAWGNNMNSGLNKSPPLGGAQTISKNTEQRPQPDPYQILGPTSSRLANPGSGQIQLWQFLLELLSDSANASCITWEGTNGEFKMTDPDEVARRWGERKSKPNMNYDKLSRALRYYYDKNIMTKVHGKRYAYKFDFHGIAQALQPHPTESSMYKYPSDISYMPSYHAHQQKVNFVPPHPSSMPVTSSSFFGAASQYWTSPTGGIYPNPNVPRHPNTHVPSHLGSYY
Outline: (§1)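 A tag-only sample was pooled with DNA-barcoded human transcription factors that had been expressed in yeast as GST fusions and captured on glutathione beads. The pools were incubated for 30 min at room temperature with 200 nmole of a random double-stranded 16-mer DNA library in Tris/NaCl/DTT/glycerol buffer, then washed, crosslinked with 0.1% formaldehyde, proximity-ligated (BsaI/T4 ligase, 1 h, 37 °C), PCR-amplified and sequenced on an Illumina NextSeq500. Binding signal is each hexamer's read frequency for a factor divided by its frequency for the tag-only sample.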

ELK1 = biological target: T2, ELK1 (Homo sapiens, UniProt P19419 1-428); conditions: protein: recombinant; tags: N-terminal GST; dsDNA, one strand shown
T2 sequence: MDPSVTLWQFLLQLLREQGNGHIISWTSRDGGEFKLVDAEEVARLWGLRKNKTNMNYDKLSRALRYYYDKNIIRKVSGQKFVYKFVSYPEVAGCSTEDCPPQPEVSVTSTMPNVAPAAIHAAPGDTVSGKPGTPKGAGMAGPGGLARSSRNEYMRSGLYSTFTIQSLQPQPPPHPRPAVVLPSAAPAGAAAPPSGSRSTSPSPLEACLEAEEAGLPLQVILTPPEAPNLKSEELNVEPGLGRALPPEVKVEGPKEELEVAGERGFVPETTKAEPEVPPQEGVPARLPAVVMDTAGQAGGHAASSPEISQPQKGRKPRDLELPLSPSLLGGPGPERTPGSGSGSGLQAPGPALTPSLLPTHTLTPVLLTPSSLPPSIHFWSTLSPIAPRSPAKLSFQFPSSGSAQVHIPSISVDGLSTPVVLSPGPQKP
Outline: as §1

GABPA = biological target: T3, GABPA (Homo sapiens, UniProt Q06546 1-454); conditions: protein: recombinant; tags: N-terminal GST; dsDNA, one strand shown
T3 sequence: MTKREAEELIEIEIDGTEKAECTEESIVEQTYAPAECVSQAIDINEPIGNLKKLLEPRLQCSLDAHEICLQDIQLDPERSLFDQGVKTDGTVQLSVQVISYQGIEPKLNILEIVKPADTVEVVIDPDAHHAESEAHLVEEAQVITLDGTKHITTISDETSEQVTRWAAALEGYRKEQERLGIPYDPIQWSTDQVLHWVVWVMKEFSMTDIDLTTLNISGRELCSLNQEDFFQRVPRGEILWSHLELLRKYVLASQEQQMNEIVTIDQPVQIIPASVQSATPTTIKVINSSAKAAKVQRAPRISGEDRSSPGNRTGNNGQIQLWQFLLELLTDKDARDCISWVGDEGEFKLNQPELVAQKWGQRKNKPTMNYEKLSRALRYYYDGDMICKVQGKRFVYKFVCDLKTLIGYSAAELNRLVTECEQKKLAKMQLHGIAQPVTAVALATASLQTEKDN
Outline: as §1

ERG = biological target: T4, ERG (Homo sapiens, UniProt P11308 1-479); conditions: protein: recombinant; tags: N-terminal GST; dsDNA, one strand shown
T4 sequence: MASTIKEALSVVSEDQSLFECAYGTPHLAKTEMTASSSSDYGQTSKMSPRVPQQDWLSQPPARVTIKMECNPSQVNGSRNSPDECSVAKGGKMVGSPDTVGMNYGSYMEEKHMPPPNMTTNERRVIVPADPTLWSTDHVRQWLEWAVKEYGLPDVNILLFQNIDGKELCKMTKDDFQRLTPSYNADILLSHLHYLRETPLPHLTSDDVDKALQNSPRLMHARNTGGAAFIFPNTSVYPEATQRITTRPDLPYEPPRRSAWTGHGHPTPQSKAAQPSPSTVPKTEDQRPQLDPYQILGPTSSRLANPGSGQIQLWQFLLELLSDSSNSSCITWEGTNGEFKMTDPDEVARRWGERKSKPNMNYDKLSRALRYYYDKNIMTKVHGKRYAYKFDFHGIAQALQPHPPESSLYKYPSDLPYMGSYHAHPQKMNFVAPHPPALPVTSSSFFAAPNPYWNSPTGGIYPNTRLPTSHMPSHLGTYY
Outline: as §1

ELF1 = ELF1 (Homo sapiens, UniProt P32519 1-619); conditions: protein: recombinant; tags: N-terminal GST; dsDNA, one strand shown
Sequence of ELF1 (P32519 whole entry): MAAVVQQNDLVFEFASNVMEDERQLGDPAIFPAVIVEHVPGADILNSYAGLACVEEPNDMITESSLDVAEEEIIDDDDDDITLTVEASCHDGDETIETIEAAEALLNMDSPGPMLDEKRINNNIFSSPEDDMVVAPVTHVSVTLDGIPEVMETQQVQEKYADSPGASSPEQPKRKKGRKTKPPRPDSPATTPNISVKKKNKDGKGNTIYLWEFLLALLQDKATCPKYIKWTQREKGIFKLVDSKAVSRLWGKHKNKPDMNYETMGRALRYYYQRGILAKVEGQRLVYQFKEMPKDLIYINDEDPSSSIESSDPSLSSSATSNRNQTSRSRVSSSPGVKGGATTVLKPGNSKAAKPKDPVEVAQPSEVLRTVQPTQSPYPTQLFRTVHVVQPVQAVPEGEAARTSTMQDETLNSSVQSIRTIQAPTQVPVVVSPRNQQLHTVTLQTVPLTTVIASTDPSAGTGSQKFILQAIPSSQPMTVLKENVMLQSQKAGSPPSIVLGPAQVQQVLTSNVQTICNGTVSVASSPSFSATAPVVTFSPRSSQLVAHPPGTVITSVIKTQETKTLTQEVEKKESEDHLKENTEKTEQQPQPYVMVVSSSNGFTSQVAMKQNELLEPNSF
Outline: as §1

EHF = biological target: T5, EHF (Homo sapiens, UniProt Q9NZC4 1-300); conditions: protein: recombinant; tags: N-terminal GST; dsDNA, one strand shown
T5 sequence: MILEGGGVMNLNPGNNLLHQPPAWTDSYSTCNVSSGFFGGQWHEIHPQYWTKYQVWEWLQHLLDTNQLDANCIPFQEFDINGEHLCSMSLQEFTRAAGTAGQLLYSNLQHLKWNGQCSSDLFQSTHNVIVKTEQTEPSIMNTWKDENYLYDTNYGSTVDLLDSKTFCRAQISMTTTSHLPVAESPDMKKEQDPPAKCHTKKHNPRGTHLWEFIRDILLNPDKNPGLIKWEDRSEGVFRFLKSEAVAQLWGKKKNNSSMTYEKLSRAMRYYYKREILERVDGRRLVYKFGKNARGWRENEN
Outline: as §1

SPI1 = SPI1 (Homo sapiens, UniProt P17947 1-270); conditions: protein: recombinant; tags: N-terminal GST; dsDNA, one strand shown
Outline: as §1

SPIB = SPIB (Homo sapiens, UniProt Q01892 1-262); conditions: protein: recombinant; tags: N-terminal GST; dsDNA, one strand shown
Sequence of SPIB (Q01892 whole entry): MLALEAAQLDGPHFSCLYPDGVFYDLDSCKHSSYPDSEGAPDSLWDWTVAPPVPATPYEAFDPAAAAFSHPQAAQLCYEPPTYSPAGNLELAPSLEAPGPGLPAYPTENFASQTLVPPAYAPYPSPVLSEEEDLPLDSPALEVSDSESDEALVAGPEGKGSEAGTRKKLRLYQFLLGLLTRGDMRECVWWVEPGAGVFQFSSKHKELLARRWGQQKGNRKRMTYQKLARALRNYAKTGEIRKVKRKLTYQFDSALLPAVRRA
Outline: as §1

ELK3 = biological target: T6, ELK3 (Homo sapiens, UniProt P41970 1-407); conditions: protein: recombinant; tags: N-terminal GST; dsDNA, one strand shown
T6 sequence: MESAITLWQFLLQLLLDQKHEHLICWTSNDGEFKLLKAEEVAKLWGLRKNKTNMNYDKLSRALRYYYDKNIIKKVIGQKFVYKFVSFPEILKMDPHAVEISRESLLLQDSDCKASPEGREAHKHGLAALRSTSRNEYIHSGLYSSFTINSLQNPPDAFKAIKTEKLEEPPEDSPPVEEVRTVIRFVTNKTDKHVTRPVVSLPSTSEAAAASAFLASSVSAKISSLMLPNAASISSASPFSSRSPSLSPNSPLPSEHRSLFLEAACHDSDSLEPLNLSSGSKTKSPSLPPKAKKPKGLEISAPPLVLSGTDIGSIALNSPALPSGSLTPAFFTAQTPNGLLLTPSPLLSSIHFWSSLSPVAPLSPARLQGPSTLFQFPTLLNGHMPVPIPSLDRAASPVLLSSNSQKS
Outline: as §1

FEV = biological target: T7, FEV (Homo sapiens, UniProt Q99581 1-238); conditions: protein: recombinant; tags: N-terminal GST; dsDNA, one strand shown
T7 sequence: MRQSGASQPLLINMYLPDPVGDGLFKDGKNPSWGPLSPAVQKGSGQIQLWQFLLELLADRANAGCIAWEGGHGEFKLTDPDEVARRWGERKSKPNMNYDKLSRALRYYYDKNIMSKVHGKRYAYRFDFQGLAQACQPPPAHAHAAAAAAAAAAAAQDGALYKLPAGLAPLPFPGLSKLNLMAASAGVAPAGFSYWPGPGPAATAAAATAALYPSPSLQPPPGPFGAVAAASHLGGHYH
Outline: as §1

ETV5 = ETV5 (Homo sapiens, UniProt P41161 1-510); conditions: protein: recombinant; tags: N-terminal GST; dsDNA, one strand shown
Sequence of ETV5 (P41161 whole entry): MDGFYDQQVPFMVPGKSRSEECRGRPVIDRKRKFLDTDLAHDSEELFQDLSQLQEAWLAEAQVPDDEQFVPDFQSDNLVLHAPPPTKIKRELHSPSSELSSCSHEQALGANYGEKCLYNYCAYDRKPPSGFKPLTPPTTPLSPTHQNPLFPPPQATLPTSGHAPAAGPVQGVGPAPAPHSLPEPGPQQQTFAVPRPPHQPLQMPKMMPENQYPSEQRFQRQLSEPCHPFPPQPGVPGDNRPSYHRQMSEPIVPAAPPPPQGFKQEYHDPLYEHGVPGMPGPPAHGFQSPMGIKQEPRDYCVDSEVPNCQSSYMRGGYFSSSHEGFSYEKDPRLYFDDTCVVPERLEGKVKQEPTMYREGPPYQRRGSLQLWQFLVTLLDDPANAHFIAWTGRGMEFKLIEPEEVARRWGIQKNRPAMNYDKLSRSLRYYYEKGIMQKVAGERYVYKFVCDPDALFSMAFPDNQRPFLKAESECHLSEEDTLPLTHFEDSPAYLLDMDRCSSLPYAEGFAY
Outline: as §1

HSF1 = HSF1 (Homo sapiens, UniProt Q00613 1-529); conditions: protein: recombinant; tags: N-terminal GST; chain copies: 3; dsDNA, one strand shown
Sequence of HSF1 (Q00613 whole entry): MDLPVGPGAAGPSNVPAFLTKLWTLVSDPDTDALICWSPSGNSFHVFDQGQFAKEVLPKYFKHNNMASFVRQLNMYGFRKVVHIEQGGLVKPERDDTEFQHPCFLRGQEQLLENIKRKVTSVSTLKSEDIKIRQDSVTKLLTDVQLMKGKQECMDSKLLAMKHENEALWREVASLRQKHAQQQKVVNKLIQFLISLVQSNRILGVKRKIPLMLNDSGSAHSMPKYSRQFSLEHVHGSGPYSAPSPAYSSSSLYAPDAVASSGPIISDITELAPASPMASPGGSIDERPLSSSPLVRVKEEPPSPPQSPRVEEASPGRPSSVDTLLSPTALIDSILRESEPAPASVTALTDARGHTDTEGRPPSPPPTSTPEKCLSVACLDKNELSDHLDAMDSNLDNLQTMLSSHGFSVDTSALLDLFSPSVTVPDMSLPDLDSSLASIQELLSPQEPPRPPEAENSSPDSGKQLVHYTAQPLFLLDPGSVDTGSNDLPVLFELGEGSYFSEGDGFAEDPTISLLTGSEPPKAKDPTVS
Outline: as §1

ELF4 = ELF4 (Homo sapiens, UniProt Q99607 1-663); conditions: protein: recombinant; tags: N-terminal GST; dsDNA, one strand shown
Sequence of ELF4 (Q99607 whole entry): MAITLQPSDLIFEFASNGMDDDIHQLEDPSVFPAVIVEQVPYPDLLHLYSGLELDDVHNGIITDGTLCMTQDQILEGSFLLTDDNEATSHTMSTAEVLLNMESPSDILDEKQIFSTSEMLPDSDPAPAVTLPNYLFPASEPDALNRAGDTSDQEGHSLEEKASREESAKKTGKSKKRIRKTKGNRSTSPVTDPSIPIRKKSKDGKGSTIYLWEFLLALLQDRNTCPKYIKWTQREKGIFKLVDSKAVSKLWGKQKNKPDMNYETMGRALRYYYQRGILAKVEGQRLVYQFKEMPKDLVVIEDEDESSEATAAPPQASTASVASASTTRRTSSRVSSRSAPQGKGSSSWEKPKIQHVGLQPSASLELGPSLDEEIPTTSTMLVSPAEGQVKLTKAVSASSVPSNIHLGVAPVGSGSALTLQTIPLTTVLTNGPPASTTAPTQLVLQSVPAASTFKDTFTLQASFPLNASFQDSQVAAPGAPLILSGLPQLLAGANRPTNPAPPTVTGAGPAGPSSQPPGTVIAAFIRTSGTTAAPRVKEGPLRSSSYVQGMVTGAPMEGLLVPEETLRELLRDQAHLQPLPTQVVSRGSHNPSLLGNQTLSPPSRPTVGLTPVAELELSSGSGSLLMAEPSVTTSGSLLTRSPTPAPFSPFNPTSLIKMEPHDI
Outline: as §1

ELK4 = biological target: T8, ELK4 (Homo sapiens, UniProt P28324-2 1-405); conditions: protein: recombinant; tags: N-terminal GST; dsDNA, one strand shown
T8 sequence: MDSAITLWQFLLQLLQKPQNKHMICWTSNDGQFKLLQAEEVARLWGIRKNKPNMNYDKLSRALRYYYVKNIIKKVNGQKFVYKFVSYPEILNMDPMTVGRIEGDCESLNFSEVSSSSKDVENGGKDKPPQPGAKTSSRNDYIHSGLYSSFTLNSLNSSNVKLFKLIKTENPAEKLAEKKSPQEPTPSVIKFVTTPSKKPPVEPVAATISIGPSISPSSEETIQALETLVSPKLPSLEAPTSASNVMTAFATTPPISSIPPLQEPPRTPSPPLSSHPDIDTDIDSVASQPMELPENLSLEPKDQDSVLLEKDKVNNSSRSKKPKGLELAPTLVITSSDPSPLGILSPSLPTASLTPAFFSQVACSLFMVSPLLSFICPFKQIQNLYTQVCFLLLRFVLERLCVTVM
Outline: as §1

ETV2 = biological target: T9, ETV2 (Homo sapiens, UniProt O00321 1-342); conditions: protein: recombinant; tags: N-terminal GST; dsDNA, one strand shown
T9 sequence: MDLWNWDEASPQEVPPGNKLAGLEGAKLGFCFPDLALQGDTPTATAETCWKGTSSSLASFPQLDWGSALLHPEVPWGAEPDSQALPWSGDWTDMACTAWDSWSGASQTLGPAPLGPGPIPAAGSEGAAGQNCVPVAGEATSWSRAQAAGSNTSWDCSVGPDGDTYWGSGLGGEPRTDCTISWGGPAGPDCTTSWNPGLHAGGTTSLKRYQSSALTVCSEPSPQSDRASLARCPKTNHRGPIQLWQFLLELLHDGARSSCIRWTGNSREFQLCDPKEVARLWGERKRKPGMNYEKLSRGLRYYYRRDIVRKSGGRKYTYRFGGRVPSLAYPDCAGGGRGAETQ
Outline: as §1

ELF3 = biological target: T10, ELF3 (Homo sapiens, UniProt P78545 1-371); conditions: protein: recombinant; tags: N-terminal GST; dsDNA, one strand shown
T10 sequence: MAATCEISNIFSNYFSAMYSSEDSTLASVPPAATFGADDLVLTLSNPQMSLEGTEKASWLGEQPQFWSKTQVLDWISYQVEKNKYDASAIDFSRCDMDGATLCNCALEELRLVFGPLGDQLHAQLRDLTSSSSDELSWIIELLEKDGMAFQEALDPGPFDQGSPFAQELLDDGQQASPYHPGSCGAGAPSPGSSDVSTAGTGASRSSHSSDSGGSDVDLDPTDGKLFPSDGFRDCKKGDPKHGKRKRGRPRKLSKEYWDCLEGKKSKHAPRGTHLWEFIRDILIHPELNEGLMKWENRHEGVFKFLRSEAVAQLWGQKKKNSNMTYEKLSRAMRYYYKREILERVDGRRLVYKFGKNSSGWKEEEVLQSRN
Outline: as §1

CRX = CRX (Homo sapiens, UniProt O43186 1-299); conditions: protein: recombinant; tags: N-terminal GST; dsDNA, one strand shown
Sequence of CRX (O43186 whole entry): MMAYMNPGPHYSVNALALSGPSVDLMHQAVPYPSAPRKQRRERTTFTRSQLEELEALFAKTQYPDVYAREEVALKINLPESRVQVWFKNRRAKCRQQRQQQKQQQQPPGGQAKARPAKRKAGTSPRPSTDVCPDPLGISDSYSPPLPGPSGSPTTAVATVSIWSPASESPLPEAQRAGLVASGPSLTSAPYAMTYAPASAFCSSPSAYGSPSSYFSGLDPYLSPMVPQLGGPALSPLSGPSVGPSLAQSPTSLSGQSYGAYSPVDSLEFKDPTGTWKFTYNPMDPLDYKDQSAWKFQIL
Outline: as §1

ETV1 = ETV1 (Homo sapiens, UniProt P50549 1-477); conditions: protein: recombinant; tags: N-terminal GST; dsDNA, one strand shown
Sequence of ETV1 (P50549 whole entry): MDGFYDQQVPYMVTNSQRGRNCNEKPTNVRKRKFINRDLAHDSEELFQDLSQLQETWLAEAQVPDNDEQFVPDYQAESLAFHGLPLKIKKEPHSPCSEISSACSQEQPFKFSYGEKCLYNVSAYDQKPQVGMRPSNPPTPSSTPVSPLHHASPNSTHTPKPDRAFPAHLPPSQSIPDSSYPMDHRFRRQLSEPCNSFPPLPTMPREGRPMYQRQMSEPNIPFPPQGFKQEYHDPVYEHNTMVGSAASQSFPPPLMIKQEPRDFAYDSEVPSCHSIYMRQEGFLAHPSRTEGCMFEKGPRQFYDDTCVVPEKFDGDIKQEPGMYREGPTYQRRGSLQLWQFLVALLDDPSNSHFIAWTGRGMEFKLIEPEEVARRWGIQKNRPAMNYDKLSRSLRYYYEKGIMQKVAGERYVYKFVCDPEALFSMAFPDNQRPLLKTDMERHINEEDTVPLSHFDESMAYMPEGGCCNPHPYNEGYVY
Outline: as §1

Question: Which results are given for AAAAGA?
Answer: binding signal (FLI1): 1.11 fold enrichment (6-mer frequency, TF over GST control); binding signal (ELK1): 1.19 fold enrichment (6-mer frequency, TF over GST control); binding signal (GABPA): 1.19 fold enrichment (6-mer frequency, TF over GST control); binding signal (ERG): 1.06 fold enrichment (6-mer frequency, TF over GST control); binding signal (ELF1): 1.06 fold enrichment (6-mer frequency, TF over GST control); binding signal (EHF): 1.2 fold enrichment (6-mer frequency, TF over GST control); binding signal (SPI1): 1.5 fold enrichment (6-mer frequency, TF over GST control); binding signal (SPIB): 1.26 fold enrichment (6-mer frequency, TF over GST control); binding signal (ELK3): 1.11 fold enrichment (6-mer frequency, TF over GST control); binding signal (FEV): 1.07 fold enrichment (6-mer frequency, TF over GST control); binding signal (ETV5): 1.12 fold enrichment (6-mer frequency, TF over GST control); binding signal (HSF1): 1.43 fold enrichment (6-mer frequency, TF over GST control); binding signal (ELF4): 1.2 fold enrichment (6-mer frequency, TF over GST control); binding signal (ELK4): 1.2 fold enrichment (6-mer frequency, TF over GST control); binding signal (ETV2): 1.1 fold enrichment (6-mer frequency, TF over GST control); binding signal (ELF3): 1.17 fold enrichment (6-mer frequency, TF over GST control); binding signal (CRX): 1.28 fold enrichment (6-mer frequency, TF over GST control); binding signal (ETV1): 1.14 fold enrichment (6-mer frequency, TF over GST control)
